Measured values from PubChem BioAssay (NCI).
Several values for one entry are separate records, joined by “and”; a condition that tells them apart may be missing. Equal entries are not always repeated. This is part of a sample that, as a whole, favours compounds with a hit. Of some 83,000 tested, about 20% had one in any assay.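 Single-dose data. Exposure time 48 hours. Values below 10 considered active.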 Unmarked numbers belong to inactive results. Activity calls are given as the source filed them.

Key:
Experiment in all cases: NCI-60 one-dose screen, 48 h (100 = growth as untreated, 0 = no growth, -100 = all killed)
Details in all cases: 10 µM unless noted
NCI-H23 lung = system: NCI-H23 lung
NCI-H226 lung = system: NCI-H226 lung
NCI-H322M lung = system: NCI-H322M lung
HOP-62 NSCLC = system: HOP-62 NSCLC
NCI-H460 lung = system: NCI-H460 lung
HOP-92 NSCLC = system: HOP-92 NSCLC
NCI-H522 lung = system: NCI-H522 lung
A549/ATCC NSCLC = system: A549/ATCC NSCLC
786-0 renal = system: 786-0 renal
COLO 205 colon = system: COLO 205 colon
DU-145 prostate = system: DU-145 prostate
K-562 leukemia = system: K-562 leukemia
MALME-3M melanoma = system: MALME-3M melanoma
MDA-MB-231 breast = system: MDA-MB-231 breast
RXF 393 renal = system: RXF 393 renal
SF-268 CNS = system: SF-268 CNS
SF-295 CNS = system: SF-295 CNS
SF-539 CNS = system: SF-539 CNS
UACC-257 melanoma = system: UACC-257 melanoma
M14 melanoma = system: M14 melanoma

SMILES | growth (NCI-H23 lung) | growth (NCI-H226 lung) | growth (NCI-H322M lung) | growth (HOP-62 NSCLC) | growth (NCI-H460 lung) | growth (HOP-92 NSCLC) | growth (NCI-H522 lung) | growth (A549/ATCC NSCLC) | growth (786-0 renal) | growth (COLO 205 colon) | growth (DU-145 prostate) | growth (K-562 leukemia) | growth (MALME-3M melanoma) | growth (MDA-MB-231 breast) | growth (RXF 393 renal) | growth (SF-268 CNS) | growth (SF-295 CNS) | growth (SF-539 CNS) | growth (UACC-257 melanoma) | growth (M14 melanoma)
OC(CNc1ccnc2cc(Cl)ccc12)CNc1ccnc2cc(Cl)ccc12 | 72% | 39.3% | 52.1% | 98.7% | 63.5% | 77.6% | -3.14% (active) | 95.3% | 95.5% | -55.4% (active) | 57.4% | 2.44% (active) | -77.9% (active) | -56.5% (active) | 97.4% | 82.2% | 71.6% | -79.8% (active) | 93.5% | 20.1%
CNc1ccc(N)cc1 | 103% | 96.4% | 103% | 106% | 106% | 135% | 87.5% | 111% | 110% | 141% | 121% | 135% | 98.1% | 99% | 214% | 114% | 108% | 96.8% | 137% | 112%
CC(C)(C)c1ccc(O)c(C2CCCCC2)c1 | 98% | 104% | 105% | 107% | 107% | 96.6% | 83.6% | 95.9% | 99.8% | 103% | 102% | 89.8% | 115% | 106% | 90.9% | 99.4% | 130% | 121% | 86.6% | 122%
O=C1C=CC(=O)N1C1c2ccccc2-c2ccccc21 | 98.1% | 95.6% | 94.6% | 96.3% | 96.5% | 67.5% | 29.4% | 91.4% | 75.2% | 20% | 103% | 18.5% | 90.1% | 97.9% | 80.5% | 102% | 99.5% | 98.3% | 85.7% | 96.5%
O=C(/C=C/c1cccc(Cl)c1)c1ccccc1 | 95.5% and 97.5% | 94.2% and 74.4% | 90.7% and 81.9% | 112% and 89.9% | 101% and 95.9% | 88.1% | 82.3% and 48.4% | 83.6% and 86.7% | 88.3% and 77.5% | 115% and 105% | 101% and 87.6% | 28.7% and 46.5% | 104% | 105% and 89.2% | 85.4% | 99.9% and 98.4% | 93.9% and 95.8% | 105% and 97.9% | 100% and 94.4% | 86.8% and 83%
O=C1c2ccccc2C(=O)c2sc(Nc3ccc(Cl)cc3)nc21 | -53.2% (active) | 1.07% (active) | 78% | 55.4% | 87.7% | 59.1% | 15.9% | 71.8% | 60.9% | 82.9% | -78.3% (active) | 4.83% (active) | -79.6% (active) | 6.43% (active) | 17% | 42% | 98.4% | 2.24% (active) | -16% (active) | -2.34% (active)
CN(C)c1ccc(C(=C2C=CC(=[N+](C)C)C=C2)c2ccc(N(C)C)cc2)cc1 (tested in a mixture with another compound) | -49% (active) | -60% (active) | -27.7% (active) | -34.2% (active) | -75.1% (active) | -66.8% (active) | -47% (active) | -18.2% (active) | -90.4% (active) | -97.7% (active) | -99.4% (active) | -55.3% (active) | -62.7% (active) | -60.9% (active) | -70.1% (active) | -92.2% (active) | -45.1% (active) | -94.2% (active) | -67.4% (active) | -63.2% (active)
Cc1ccc2nc(C[n+]3ccc4ccccc4c3)ccc2c1 | 42% | 68.9% | 97.6% | 69.9% | 55% | 28% | 47.1% | 51.7% | 92.2% | 27.3% | 76% | 44.2% | 61.2% | 73.5% | 93.6% | 70.4% | 59% | 71.9% | 24.9% | 45.8%
C/C=C1\SC(=S)NC1=O | 98.5% | 103% | 108% | 100% | 107% | 94.2% | 103% | 99.7% | 97.8% | 104% | 110% | 117% | 92.9% | 96.9% | 114% | 103% | 102% | 93.9% | 95% | 97.5%
Nc1nc(N)c2c(ccc3c2ccn3Cc2cccc([N+](=O)[O-])c2)n1 | -74.8% (active) | -86.6% (active) | -91.1% (active) | -83.7% (active) | -88.6% (active) | -72.1% (active) | -84.3% (active) | -83% (active) | -89.6% (active) | -88.9% (active) | -97% (active) | 31.8% | -82.7% (active) | -87.9% (active) | -83.6% (active) | -78% (active) | -93.3% (active) | -96.7% (active) | -78.9% (active) | -83.2% (active)
O=C(Nc1ccccc1)c1cc(Cl)ccc1O | 53% | 74% | 83.1% | 63.5% | 37.4% | 14.5% | 10.3% | 33.7% | 59.7% | 109% | 83.7% | 33.8% | 40.3% | 70.6% | 79.9% | 66.5% | 73.1% | 53.2% | 14.9% | 50.9%
CCC(=O)Sc1ccccc1C(=O)Nc1ccc(Cl)cc1 | 46.1% | 52.7% | 55.4% | 76.5% | 34.5% | 16.3% | 67.3% | 76.5% | 57% | 84.7% | 74.3% | 19.4% | 6.61% (active) | 67.2% | 88.2% | 56.4% | 35.5% | 49.7% | 94.7% | 42.4%
N#Cc1ccc([N+](=O)[O-])o1 | 112% | 94.1% | 106% | 96.7% | 107% | 93.1% | 77.1% | 75.7% | 102% | 104% | 111% | 105% | 118% | 105% | 113% | 103% | 99.6% | 101% | 79.7% | 97.9%
NC(=S)N/N=C\c1nccc2c(C(F)(F)C(F)(F)C(F)(F)F)cccc12 | 9.5% (active) | -27.3% (active) | -1.69% (active) | -7.59% (active) | -25.9% (active) | -2.33% (active) | -20.7% (active) | -20.8% (active) | -48.3% (active) | 16.5% | 1.56% (active) | 4.7% (active) | -3.69% (active) | 36.9% | -11.7% (active) | 13% | 7.4% (active) | -10.3% (active) | -18.2% (active) | -19.2% (active)
CCC(CCCN(CC)CCc1ccccc1)OC(=O)c1cc(OC)c(OC)c(OC)c1 (stereo not given) | 81.5% | 89.7% | 72.2% | 68.7% | 101% | 86.4% | 69.6% | 75.1% | 89.9% | 81.1% | 104% | 76.4% | 98.9% | 78.8% | 89.7% | 82.7% | 90.1% | 93.1% | 85.4% | 90.1%
